About 79,000 compounds went through this panel and 15% of them were active in at least one assay; those are over-represented in the sample as a whole. Active and inactive are the calls of the source. Rule as the data show it: active = growth inhibition above about 70%; inactive = the rest.
Experiments:
[1] = NCI Yeast Anticancer Drug Screen. Data for the rad50 strain (AID 155);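 also: 0% = growth of vehicle-only cultures of the same strain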; conditions: S. cerevisiae rad50 strain growth inhibition, active compounds read high
Outline: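 A DNA repair-deficient yeast mutant serves as the test organism; compound-induced growth inhibition is calculated against vehicle-treated cells.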

[2] = NCI Yeast Anticancer Drug Screen. Data for the mec2-1 strain (AID 157); conditions: S. cerevisiae mec2-1 strain, active compounds read high
Outline: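 Yeast mec2-1 mutant treated with compound. Readout: growth inhibition vs vehicle controls.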

[3] = NCI Yeast Anticancer Drug Screen. Data for the sgs1 mgt1 strain (AID 161);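 also: 0% = growth of cultures given vehicle only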; conditions: S. cerevisiae sgs1 mgt1 strain, active compounds read high
Outline: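 Test agents were incubated with a DNA-repair-mutant yeast strain. Growth was then read and compared against vehicle-treated controls.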

[4] = NCI Yeast Anticancer Drug Screen. Data for the cln2 rad14 strain (AID 165);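 also: 0% = growth equal to vehicle treated cultures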; conditions: S. cerevisiae cln2 rad14 strain, active compounds read high
Outline: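 cln2 rad14 yeast strain; compound exposure; growth inhibition read vs vehicle controls.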

[5] = NCI Yeast Anticancer Drug Screen. Data for the bub3 strain (AID 167); conditions: S. cerevisiae bub3 mutant strain, active compounds read high
Outline: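 Inhibition values come from growth of compound-treated mutant yeast normalised to vehicle-treated controls.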

[6] = NCI Yeast Anticancer Drug Screen. Data for the mlh1 rad18 strain (AID 175); conditions: S. cerevisiae mlh1 rad18 strain growth inhibition, active compounds read high
Outline: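 Yeast w/ defined DNA-repair lesions; compound exposure; growth vs vehicle controls → % inhibition.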

[7] = at 5.0 µM (retest, dose inferred, filed as 0.5)
[8] = at 50.0 µM (retest, dose inferred, filed as 5.0)

Measured: growth inhibition

O=C1CN2C(Cl)(Cl)C2(c2ccccc2)c2cc(Cl)ccc2N1CC1CC1 (configuration not stated)
inactive: [1]; [7] 54% | [2]; [7] 29% | [3]; [7] 27% | [4]; [7] 18% | [5]; [7] 39% | [5]; at 50.0 µM 68.2% | [6]; [7] 65%
active: [1]; [8] 93% | [1]; at 50.0 µM 90.3% | [2]; [8] 93% | [2]; at 50.0 µM 91.3% | [3]; [8] 94% | [3]; at 50.0 µM 92.7% | [4]; [8] 91% | [4]; at 50.0 µM 88.3% | [5]; [8] 93% | [6]; [8] 92% | [6]; at 50.0 µM 87.3%

O=[N+]([O-])C(Br)(Br)CCC(Br)(Br)[N+](=O)[O-]
active: [1]; [7] 99% | [1]; [8] 99% | [1]; at 50.0 µM 99.5% | [2]; [7] 99% | [2]; [8] 100% | [2]; at 50.0 µM 99.8% | [3]; [7] 99% | [3]; [8] 99% | [4]; [7] 100% | [4]; [8] 99% | [4]; at 50.0 µM 81.3% | [5]; [7] 100% | [5]; [8] 100% | [5]; at 50.0 µM 99.7% | [6]; [7] 99% | [6]; [8] 99% | [6]; at 50.0 µM 99.5%
inactive: [3]; at 50.0 µM 52.4%

O=c1c[n+](-c2ccc[nH+]c2)[nH]o1.[Cl][Hg][Cl]
active: [1]; [7] 99% | [1]; [8] 99% | [1]; at 50.0 µM 99.3% | [2]; [7] 100% | [2]; [8] 100% | [2]; at 50.0 µM 99.5% | [3]; [7] 100% | [3]; [8] 100% | [3]; at 50.0 µM 99.5% | [4]; [7] 99% | [4]; [8] 99% | [4]; at 50.0 µM 99.3% | [5]; [7] 99% | [5]; [8] 99% | [5]; at 50.0 µM 99.4% | [6]; [7] 99% | [6]; [8] 99% | [6]; at 50.0 µM 99.2%

[C-]#[O+].[C-]#[O+].[C-]#[O+].[CH3][Sn]([c]1ccccc1)[c]1ccccc1.[Co].c1ccc([PH+](c2ccccc2)c2ccccc2)cc1
active: [1]; [7] 99% | [1]; [8] 99% | [1]; at 50.0 µM 99.5% | [2]; [7] 99% | [2]; [8] 100% | [2]; at 50.0 µM 99.5% | [3]; [7] 99% | [3]; [8] 100% | [3]; at 50.0 µM 99.5% | [4]; [7] 99% | [4]; [8] 99% | [4]; at 50.0 µM 99% | [5]; [7] 99% | [5]; [8] 99% | [5]; at 50.0 µM 99.5% | [6]; [7] 99% | [6]; [8] 99% | [6]; at 50.0 µM 99.3%

Ic1cccc2c1[se]c1ccccc12
active: [6]; [8] 75%
inactive: [1]; [7] -8% | [1]; [8] 22% | [1]; at 50.0 µM 25.2% | [2]; [7] 8% | [2]; [8] 20% | [2]; at 50.0 µM -4.05% | [3]; [7] 0% | [3]; [8] 40% | [3]; at 50.0 µM 6.7% | [4]; [7] 5% | [4]; [8] -28% | [4]; at 50.0 µM -27.8% | [5]; [7] -3% | [5]; [8] 27% | [5]; at 50.0 µM -11.3% | [6]; [7] 9% | [6]; at 50.0 µM 2.15%

O=[N+]([O-])c1cccc(N=Cc2ccc(N(CCCl)CCCl)cc2)c1
active: [5]; [8] 74% | [6]; [8] 74%
inactive: [1]; [7] 4% | [1]; [8] 53% | [1]; at 50.0 µM 66% | [2]; [7] 2% | [2]; [8] 64% | [2]; at 50.0 µM 21.9% | [3]; [7] 3% | [3]; [8] 63% | [3]; at 50.0 µM 44.4% | [4]; [7] 2% | [4]; [8] 54% | [4]; at 50.0 µM 26.1% | [5]; [7] 3% | [5]; at 50.0 µM 8% | [6]; [7] 7% | [6]; at 50.0 µM 60%

CCNC(C)(C)C(SS)c1ccc(Br)cc1 (configuration not stated)
active: [3]; at 50.0 µM 73.8% | [5]; at 50.0 µM 84.8% | [6]; at 50.0 µM 78.6%
inactive: [1]; [7] 6% | [1]; [8] 10% | [1]; at 50.0 µM 66.3% | [2]; [7] 2% | [2]; [8] -3% | [2]; at 50.0 µM 57.1% | [3]; [7] -3% | [3]; [8] 18% | [4]; [7] 25% | [4]; [8] 33% | [4]; at 50.0 µM 34.9% | [5]; [7] -15% | [5]; [8] 17% | [6]; [7] -21% | [6]; [8] 20%

Cc1cc(N(CCCl)CCCl)ccc1CN1CCCN(Cc2ccc(N(CCCl)CCCl)cc2C)C1c1cccc(F)c1
active: [1]; [8] 97% | [2]; [8] 99% | [3]; [8] 98% | [3]; at 50.0 µM 80.5% | [4]; [8] 97% | [5]; [8] 98% | [6]; [8] 95% | [6]; at 50.0 µM 76.5%
inactive: [1]; [7] 6% | [1]; at 50.0 µM 40.8% | [2]; [7] -27% | [2]; at 50.0 µM 18% | [3]; [7] 1% | [4]; [7] 2% | [4]; at 50.0 µM -0.15% | [5]; [7] 3% | [5]; at 50.0 µM 2.15% | [6]; [7] 8%

CC(C)C(=O)CP(=O)(O)O
active: [4]; at 50.0 µM 70.2%
inactive: [1]; [7] -10% | [1]; [8] 6% | [1]; at 50.0 µM -18.1% | [2]; [7] 8% | [2]; [8] -2% | [2]; at 50.0 µM -22.6% | [3]; [7] -9% | [3]; [8] -4% | [3]; at 50.0 µM -30.5% | [4]; [7] -31% | [4]; [8] -13% | [5]; [7] 7% | [5]; [8] 4% | [5]; at 50.0 µM -21.6% | [6]; [7] 7% | [6]; [8] 9% | [6]; at 50.0 µM -7.2%
